# Measured values reported in PubChem BioAssay (NCI).
# Compounds without any hit were thinned out: in the full panel of roughly 83,000, 20% have a hit.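 Growth was measured after 48 h exposure to one concentration of compound in 96-well plates. Values under 10 count as active.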 Values without a mark were called inactive. The source made the active and inactive calls.
# Tested on: BT-549 breast
# Assay: NCI-60 one-dose screen, 48 h (100 = growth as untreated, 0 = no growth, -100 = all killed)
# Conditions: 10 µM unless noted
# Method: Growth inhibition of the BT-549 human tumor cell line is measured as a screen for anti-cancer activity. Cells are grown in 96 well plates and exposed to the test compound for 48 hours. Compounds are tested at a single concentration, which is 10^-5 M for most compounds. The reported endpoint is percent growth (GI% or GIPRCNT), where numbers from 0 - 100% represent growth inhibition, and numbers from -100% - 0 represent cell death. For example, a value of 40 represents 60% growth inhibition. A value of 0 means no net growth occurred over the course of the experiment. A value of -40 indicates 40% of cells at the beginning of the experiment died by the end of the experiment. A value of -100 means all cells are dead at the end of the experiment.
# NCI-60 Human Tumor Cell Lines Screen was performed using the standard one-dose NCI protocol, which is described in more detail at https://dtp.cancer.gov/discovery_development/nci-60/default.htm.
# Compounds with GIPRCNT values below 10 were considered active. Activity score was based on GIPRCNT using the following formula: […]
# Score is 0 for GIPRCNT values of 100 or above, 50 for GIPRCNT values of 0, and 100 for GIPRCNT values of -100.
row,SMILES,growth
1,C/C=C/C=N/NC(=S)Nc1ccccc1,96.5%
2,COC1CCC(N2C(=O)CNc3ncc(-c4ccc(C(C)(C)O)nc4)nc32)CC1 (stereo not given),-8.77% (active)
3,NC(=O)c1n[nH]n2c1nc(=O)c1c3c(sc12)CCCC3,98.3%
4,COc1cnc2c(c1)C(=O)c1c-2n(CCCN2CCC(N)CC2)c(=O)c2cc([N+](=O)[O-])ccc12,76.7%
5,Cc1nc2cc(-c3nn(C(C)C)c4ncnc(N)c34)ccc2o1,-14.5% (active)
6,S=C(NCc1ccc2c(c1)OCO2)N1CCN(c2ncnc3c2oc2ccccc23)CC1,32.3%
7,O=C1OCC2=C1C(c1cccc(F)c1)c1cc3c(cc1N2CCO)OCCO3 (stereo not given),43.6%
8,Nc1ccc(S(=O)(=O)O)c2cc(S(=O)(=O)O)cc(O)c12,99%
9,CNc1ncc2cc(-c3cc(NC(=O)NCCC(C)(C)C)c(F)cc3C)c(C)nc2n1,30.5%
10,COc1ccc(-c2ccc3c(N4CCOC[C@@H]4C)nc(N4CCOC[C@@H]4C)nc3n2)cc1CO,-6.65% (active)
11,CCCS(=O)(=O)Nc1ccc(F)c(C(=O)c2c[nH]c3ncc(-c4ccc(Cl)cc4)cc23)c1F,41.1%
12,CCN(CCN(C)C)C(=O)CNCc1cc(C(N)=O)ccn1,102%
13,CO[C@H](C(=O)N[C@@H](CCCCNC(=O)OCc1ccccc1)C(=O)OC(C)(C)C)[C@@H]1Cc2cc3cc(OC4CC(OC5CC(O)C(O)C(C)O5)C(O)C(C)O4)c(C)c(O)c3c(O)c2C(=O)[C@H]1OC1CC(OC2CC(OC3CC(C)(O)C(O)C(C)O3)C(O)C(C)O2)C(O)C(C)O1 (stereo not given in full),-79.7% (active)
14,CC(C)(C)C(=O)OCOP(=O)(OCOC(=O)C(C)(C)C)C1CCCN(OC(=O)c2ccccc2)C1=O (stereo not given),7.84% (active)
15,O=C(NOCCO)c1cc(CN2OCCCC2=O)c(F)c(F)c1Nc1ccc(I)cc1F,80.5%
16,C=CC(=O)N1CCC[C@@H](n2nc(-c3ccc(Oc4ccccc4)cc3)c3c(N)ncnc32)C1,34.6%
17,C=C1C(=O)O[C@H]2[C@H]1CC/C(CNC(=O)c1cc3cc(OC)ccc3[nH]1)=C\CC[C@@]1(C)O[C@@H]21,-68.1% (active)
18,Cc1cccc(Cl)c1NC(=O)c1cnc(Nc2cc(N3CCOCC3)cc(N3CCOCC3)c2)s1,56.3%
19,O=C(NC1CCNCC1)c1[nH]ncc1NC(=O)c1c(Cl)cccc1Cl,7.37% (active)
20,CCN1CCN(CCCN(C[C@H]2Cc3ccccc3CN2)[C@H]2CCCc3cccnc32)CC1,79.7%

row,SMILES,growth
1,COc1ccc(Cl)c(Nc2nc3ccccc3nc2NS(=O)(=O)c2cccc(NC(=O)C(C)(C)N)c2)c1,28%
2,COc1cc2c(Nc3ccc(Br)cc3F)ncnc2cc1OCC1CCN(C)CC1,42.9%
3,O=C1NC(=O)/C(=C/c2ccc3nccc(-c4ccncc4)c3c2)S1,-36.7% (active)
4,CCc1ccc(C2=C(O)C(=O)C(c3ccc(CC)cc3)=C(O)C2=O)cc1,-23% (active)
5,Cc1cc(-c2cc(O)ccc2Cl)cc2nnc(Nc3ccc(OCCN4CCCC4)cc3)nc12,-50.7% (active)
6,CNC(=O)c1cc(Oc2ccc(NC(=O)Nc3ccc(Cl)c(C(F)(F)F)c3)c(F)c2)ccn1,-31.3% (active)
7,CC(=O)Oc1ccccc1C(=O)N=C1[Se]CCN1C(=O)c1ccccc1OC(C)=O,-94.3% (active)
8,CCCCN1C(=O)c2cccc3c(-c4ccc5c(c4)ncn5C4CCCCC4)ccc(c23)C1=O,99.4%
9,CCc1nc2cc(/C=C/C(=O)NO)ccc2c(=O)n1CCc1ccc(F)cc1,23.8%
10,Cc1cc(N2CCOCC2)nc(N(CCNc2ccnc3cc(Cl)ccc23)Cc2cccs2)n1,-16.3% (active)
11,Cn1cc(-c2ccc(F)c(C(F)(F)F)c2)nc1C1CCN(c2ncnc3[nH]ncc23)CC1,43.1%
12,Cc1csc(-c2nnc(Nc3ccc(Oc4ncccc4-c4ccnc(N)n4)cc3)c3ccccc23)c1,60.4%
13,C[N+](C)(CCOC(c1ccccc1)c1ccccc1)CC(=O)OCc1ccccc1,94.8%
14,CN1CCN(Cc2ccc(NC(=O)c3[nH]ncc3Nc3ncnc4sc5c(c34)CCCC5)cc2)CC1,-20.7% (active)
15,CCCNC(=O)c1cn2ncnc(Nc3cc(C(=O)NC4CC4)ccc3C)c2c1C,103%
16,Cc1sc2c(c1C)c(=O)nc1c(-c3nc4ccccc4s3)n[nH]n12,101%
17,O=C(CNc1nc2ccccc2s1)Nc1ccc(-c2nc3ccccc3s2)cc1,106%
18,CCN1/C(=C/C=C/c2n(-c3ccccc3)c3ccc(-c4nc5ccccc5s4)cc3[n+]2CC)N(c2ccccc2)c2ccc(-c3nc4ccccc4s3)cc21,-5.34% (active)
19,CC(=O)OC1Oc2ccccc2-c2oc(=O)c(-c3cc4ccc(N(C)C)cc4oc3=O)cc21 (stereo not given),15.9%
20,Cn1nccc1Nc1nccc(-c2ccn([C@H](CO)c3ccc(Cl)c(F)c3)c(=O)c2)n1,93.6%
